# Results filed as inconclusive are left out. Entries that show only a call come without a potency. Where a structure was tested more than once in an assay, its records may differ in their call. Calls of active or inactive are those of the source. Calls follow the shape of the dose curve; as a rule, active = well fitted curve in the direction sought with a large enough effect; inconclusive = small, poorly fitted or top-dose-only effect, or another doubt; inactive = no such curve, though single readings can be large; an effect the other way counts as inactive or inconclusive.
# Experiments:
# [1] = test system: MKL-1; assay: qHTS assay to identify novel small-molecules to repurpose for Merkel cell carcinoma treatment (AID 1296009); conditions: MCC and control cell lines, CellTiter-Glo viability, 72 h; series mostly up to 46 µM; also: nearly all actives have a fitted effect of over 60% in size; also: potency is read from the fitted curve at half-maximal effect
# How it was run: (§1)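 Luminescence from CellTiter-Glo, read 10 min after addition at room temperature, reported viability following a 72 hr, 37 degree celsius treatment with NPC or MIPE compounds in titration; values normalized to plate controls.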
# [2] = test system: MKL-2; assay: as above; conditions: MCC and control cell lines, CellTiter-Glo viability, 72 h; series mostly up to 46 µM
# How it was run: as §1
# [3] = test system: NIH3T3; assay: as above; conditions: MCC and control cell lines, CellTiter-Glo viability, 72 h; at 44.8 µM (top of the series) unless noted
# How it was run: as §1
# [4] = test system: UISO; assay: as above; conditions: MCC and control cell lines, CellTiter-Glo viability, 72 h; series mostly up to 46 µM
# How it was run: as §1
# [5] = test system: WaGa; assay: as above; conditions: MCC and control cell lines, CellTiter-Glo viability, 72 h; series mostly up to 46 µM
# How it was run: as §1
# [6] = test system: C33A; assay: Primary qHTS to identify gynecologic anti-cancer compounds using libraries of approved drugs and bioactive compounds (AID 1345084); conditions: Gynecologic cancer cell panel viability, ATPlite luminescence, 48 h; series mostly up to 57.5 µM; also: nearly all actives have a fitted effect of over 55% in size
# How it was run: (§2)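 Cells, 1,000 per well, plated 16 h, then exposed 48 h at 37 C to compounds. Viability by ATPlite luminescence after 15 min at room temperature.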
# [7] = test system: CAOV3; assay: as above; conditions: Gynecologic cancer cell panel viability, ATPlite luminescence, 48 h; series mostly up to 57.5 µM
# How it was run: as §2
# [8] = test system: CASKI; assay: as above; conditions: Gynecologic cancer cell panel viability, ATPlite luminescence, 48 h; series mostly up to 57.5 µM
# How it was run: as §2
# [9] = test system: Es-2; assay: as above; conditions: Gynecologic cancer cell panel viability, ATPlite luminescence, 48 h; series mostly up to 57.5 µM
# How it was run: as §2
# [10] = test system: HeLa; assay: as above; conditions: Gynecologic cancer cell panel viability, ATPlite luminescence, 48 h; series mostly up to 57.5 µM
# How it was run: as §2
# [11] = test system: Hek293T; assay: as above; conditions: Gynecologic cancer cell panel viability, ATPlite luminescence, 48 h, control line for the selectivity index; series mostly up to 57.5 µM
# How it was run: as §2
# [12] = test system: JEG-3; assay: as above; conditions: Gynecologic cancer cell panel viability, ATPlite luminescence, 48 h; series mostly up to 57.5 µM
# How it was run: as §2
# [13] = test system: OV90; assay: as above; conditions: Gynecologic cancer cell panel viability, ATPlite luminescence, 48 h; series mostly up to 57.5 µM
# How it was run: as §2
# [14] = test system: PA-1; assay: as above; conditions: Gynecologic cancer cell panel viability, ATPlite luminescence, 48 h; series mostly up to 57.5 µM
# How it was run: as §2
# [15] = test system: SKOV3; assay: as above; conditions: Gynecologic cancer cell panel viability, ATPlite luminescence, 48 h; series mostly up to 57.5 µM
# How it was run: as §2
# [16] = test system: Tov-21-G; assay: as above; conditions: Gynecologic cancer cell panel viability, ATPlite luminescence, 48 h; series mostly up to 57.5 µM
# How it was run: as §2
# [17] = test system: Tov112D; assay: as above; conditions: Gynecologic cancer cell panel viability, ATPlite luminescence, 48 h; series mostly up to 57.5 µM
# How it was run: as §2
# [18] = Drug repurposing screens with cells derived from glioblastoma tumor samples (AID 1345199); conditions: GBM patient neurospheres viability, ATP luminescence, 48 h; also: nearly all actives have a fitted effect of over 40% in size; also: potency is read from the fitted curve at half-maximal effect
# How it was run: (§3)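 Primary testing used CD133+ neurospheres from four GBM patients, seven concentrations, 48 h exposure and ATP-based viability; confirmation added three slower-growing patient lines.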
# [19] = test system: astro; assay: as above; conditions: viability, ATP luminescence, 48 h; series mostly up to 45.9 µM
# How it was run: as §3
# [20] = at 20 µM (top of the series), tumour line C
# [21] = at 21.2 µM (top of the series), tumour line B
# [22] = at 45.9 µM (top of the series), tumour line B
# [23] = at 45.9 µM (top of the series), tumour line D
# [24] = at 46.1 µM (top of the series), tumour line C
# [25] = at 46 µM (top of the series), tumour line A
smiles,measurement,setting,value
Nc1ccc(S(=O)(=O)Nc2ccccn2)cc1,Potency,[1],inactive
same,Potency,[2],inactive
same,outcome,[3],inactive
same,Potency,[4],inactive
same,Potency,[5],inactive
same,Potency,[6],inactive
same,Potency,[7],inactive
same,Potency,[8],inactive
same,Potency,[9],inactive
same,Potency,[10],inactive
same,Potency,[11],inactive
same,Potency,[12],inactive
same,Potency,[13],inactive
same,Potency,[14],inactive
same,Potency,[15],inactive
same,Potency,[16],inactive
same,Potency,[17],inactive
same,"activity, negative = cell killing",[18]; [20],-7.01% (inactive)
same,"activity, negative = cell killing",[18]; [21],0.146% (inactive)
same,"activity, negative = cell killing","[18]; at 21.2 µM (top of the series), tumour line D",5.31% (inactive)
same,"activity, negative = cell killing","[18]; at 21.3 µM (top of the series), tumour line A",-9.41% (inactive)
NC(=O)N1c2ccccc2CC(=O)c2ccccc21,Potency,[1],inactive
same,Potency,[2],6.68 µM (active) and inactive
same,outcome,[3],inactive
same,Potency,[4],inactive
same,Potency,[5],inactive
same,Potency,[6],inactive
same,Potency,[7],inactive
same,Potency,[8],inactive
same,Potency,[9],inactive
same,Potency,[10],inactive
same,Potency,[11],inactive
same,Potency,[12],inactive
same,Potency,[13],inactive
same,Potency,[14],inactive
same,Potency,[15],inactive
same,Potency,[16],inactive
same,Potency,[17],inactive
same,"activity, negative = cell killing",[18]; [22],-29.6% (inactive)
same,"activity, negative = cell killing",[18]; [23],-1.67% (inactive)
same,"activity, negative = cell killing",[18]; [24],-9.41% (inactive)
Cn1nnc2c(C(N)=O)ncn2c1=O,Potency,[1],inactive
same,Potency,[2],inactive
same,outcome,[3],inactive
same,Potency,[4],inactive
same,Potency,[5],inactive
same,Potency,[6],inactive
same,Potency,[7],inactive
same,Potency,[8],inactive
same,Potency,[9],inactive
same,Potency,[11],inactive
same,Potency,[12],inactive
same,Potency,[13],inactive
same,Potency,[14],inactive
same,Potency,[15],inactive
same,Potency,[16],inactive
same,Potency,[17],inactive
same,"activity, negative = cell killing",[18]; [22],-3.24% (inactive)
same,"activity, negative = cell killing",[18]; [23],-16.1% (inactive)
same,"activity, negative = cell killing",[18]; [25],-21.4% (inactive)
same,"activity, negative = cell killing",[18]; [24],-14.3% (inactive)
same,Potency,[19],inactive
CC1=NN(c2ccccc2)C(=O)C1,Potency,[1],inactive
same,Potency,[2],inactive
same,outcome,[3],inactive
same,Potency,[4],inactive
same,Potency,[5],inactive
same,Potency,[6],inactive
same,Potency,[7],inactive
same,Potency,[8],inactive
same,Potency,[9],inactive
same,Potency,[10],inactive
same,Potency,[11],inactive
same,Potency,[12],inactive
same,Potency,[13],inactive
same,Potency,[14],inactive
same,Potency,[15],inactive
same,Potency,[16],inactive
same,Potency,[17],inactive
same,"activity, negative = cell killing",[18]; [22],-3.42% (inactive)
same,"activity, negative = cell killing",[18]; [23],-8.39% (inactive)
same,"activity, negative = cell killing",[18]; [25],-29.7% (inactive)
same,"activity, negative = cell killing",[18]; [24],-6.42% (inactive)
CC(C)(Sc1cc(C(C)(C)C)c(O)c(C(C)(C)C)c1)Sc1cc(C(C)(C)C)c(O)c(C(C)(C)C)c1,Potency,[1],inactive
same,Potency,[2],inactive
same,outcome,[3],inactive
same,Potency,[4],inactive
same,Potency,[5],inactive
same,Potency,[6],inactive
same,Potency,[7],inactive
same,Potency,[8],inactive
same,Potency,[9],inactive
same,Potency,[10],inactive
same,Potency,[11],inactive
same,Potency,[12],inactive
same,Potency,[13],inactive
same,Potency,[14],inactive
same,Potency,[15],inactive
same,Potency,[16],inactive
same,Potency,[17],inactive
same,"activity, negative = cell killing",[18]; [20],-9.49% (inactive)
same,"activity, negative = cell killing",[18]; [21],-22% (inactive)
same,Potency,[18]; tumour line A,4.47 µM (active)
same,Potency,[19],inactive

# Source: PubChem BioAssay (NCATS)
